# In PubChem BioAssay (NCATS):
# Inconclusive results are not listed. Activity calls are given as the source filed them. Calls follow the shape of the dose curve; as a rule, active = well fitted inhibition curve with a large enough effect; inconclusive = small, poorly fitted or top-dose-only effect; inactive = no such curve, though single readings can be large or run the other way.
# Target: Rap guanine nucleotide exchange factor 3 (Homo sapiens) (UniProt O95398)
# Experiment: Confirmatory qHTS for antagonist of cAMP-regulated guanine nucleotide exchange factor 3 (EPAC1) (AID 1645880); also: nearly all actives have a fitted effect of over 55% in size
# Conditions: EPAC1 Rap1B-BODIPY-GDP exchange, fluorescence; activity, negative = inhibition: at 115 µM (top of the series)
# Source text: Assay Provider (PI): Xiaodong Cheng Ph.D. The University of Texas Medical Branch, […], TX MLPCN Grant: NS066510 In multi-cellular eukaryotic organisms, the effects of cAMP are transduced by two ubiquitously-expressed intracellular cAMP receptors, the classic protein kinase A/cAMP-dependent protein kinase (PKA/cAPK) and the more recently discovered exchange protein directly activated by cAMP/cAMP-regulated guanine nucleotide exchange factor (EPAC/cAMP-GEF). Both PKA and EPAC are ubiquitously expressed in all tissues, and an increase in intracellular cAMP levels will lead to the activation of both PKA and EPAC. Therefore, careful dissections of the individual role and relative contribution of EPAC and PKA within the overall cAMP signaling in various model systems are critical for further elucidating the mechanism of cAMP signaling. To date no EPAC-specific antagonists and agonist, as well as isoform-specific agonists have been reported, and developing EPAC-specific pharmacological probes to determine the physiological functions that EPAC play in the overall cAMP-mediated signaling remains a major challenge within the research field. Furthermore, identified regulators of EPAC may lead to new mechanism-based therapeutic strategies specifically targeting the EPAC / cAMP-signaling components as EPAC has been implicated to play important roles in major human pathological conditions such as diabetes, heart disease, and cancer. This qHTS will be used to screen the Molecular Libraries Small Molecule Repository (MLSMR) as a concentration-titration series using the NCGC unique quantitative screening (qHTS) platform to find activators for EPAC1. In addition, this assay will also be used as a counterscreen for the EPAC2 qHTS. This fluorescent based assay is developed and validated for EPAC1 that measures exchange using EPAC effector Rap1 complex with BODIPY-GDP, a GDP analog with a tethered fluorophores. Activators are identified by monitoring the change in fluorescence signal as the exchanged free BODIPY-GDP has a reduced fluorescence compared to Rap1-bound BODIPY-GDP. Increase in signal (activation) is the desired outcome for the EPAC1 agonist while no activity in this assay is desired for the EPAC2 agonist counterscreen. Reference: [1] de Rooij, J., Zwartkruis, F. J., Verheijen, M. H., Cool, R. H., Nijman, S. M., Wittinghofer, A., and Bos, J.L. (1998) Nature 396, 474-477. Kawasaki, H., Springett, G. M., Mochizuki, N., Toki, S., Nakaya, M., Matsuda, M., Housman, D. E., and Graybiel, A. M. (1998) Science 282, 2275-2279.
# Briefly, three uL of reagents (100 nM EPAC1, 250 nM RAP1B-BODIPY-GDP, 50 uM GDP) were dispensed into a 1536-well Greiner black solid-bottom medium binding assay plate. Controls and test compounds (23 nL) were transferred to the plate via a Kalypsys pin tool equipped with a 1536-pin array. The plates were centrifuged at 1,000 rpm for 15 seconds followed by 5 minute incubation at room temperature. The assay plates were read at 5 minute intervals for 30 minutes in the ViewLux plate reader using 480nm excitation and 540nm emission filters. The results were normalized to the […] positive control ATA and DMSO.
# Potency is read from the fitted curve at half-maximal effect.
# Chain of Rap guanine nucleotide exchange factor 3 (Homo sapiens) (O95398 whole entry, looked up): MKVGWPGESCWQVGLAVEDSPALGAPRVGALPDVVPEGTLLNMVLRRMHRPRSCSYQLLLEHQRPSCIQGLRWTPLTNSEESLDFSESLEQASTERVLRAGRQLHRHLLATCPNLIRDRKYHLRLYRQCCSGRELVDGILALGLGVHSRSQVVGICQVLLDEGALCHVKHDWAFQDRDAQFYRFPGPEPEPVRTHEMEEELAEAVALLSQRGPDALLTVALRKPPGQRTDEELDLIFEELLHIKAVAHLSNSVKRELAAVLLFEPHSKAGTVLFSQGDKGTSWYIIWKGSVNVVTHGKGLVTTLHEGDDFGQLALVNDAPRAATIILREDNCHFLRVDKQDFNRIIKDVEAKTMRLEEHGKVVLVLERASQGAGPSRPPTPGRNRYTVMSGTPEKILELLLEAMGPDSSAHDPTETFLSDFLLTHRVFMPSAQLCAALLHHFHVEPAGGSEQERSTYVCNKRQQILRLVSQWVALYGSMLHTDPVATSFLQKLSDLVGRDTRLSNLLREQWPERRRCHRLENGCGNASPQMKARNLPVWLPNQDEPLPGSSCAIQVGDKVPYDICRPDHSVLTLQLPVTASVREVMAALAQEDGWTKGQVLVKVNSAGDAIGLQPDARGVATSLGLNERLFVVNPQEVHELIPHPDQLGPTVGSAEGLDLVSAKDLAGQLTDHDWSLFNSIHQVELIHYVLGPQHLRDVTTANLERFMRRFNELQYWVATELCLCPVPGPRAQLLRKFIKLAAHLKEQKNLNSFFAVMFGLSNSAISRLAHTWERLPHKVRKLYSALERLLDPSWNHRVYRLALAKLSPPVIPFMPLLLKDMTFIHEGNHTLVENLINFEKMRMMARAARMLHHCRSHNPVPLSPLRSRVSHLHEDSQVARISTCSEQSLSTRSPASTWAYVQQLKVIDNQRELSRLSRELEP
SMILES,"activity, negative = inhibition",Potency
Cc1cccc(N2CCCC2=Nc2ccc(Br)cc2C#N)c1,-21.1% (inactive),
CCc1ccc(CNC(=O)Cn2nc(C)n3c(cc4cc(C)ccc43)c2=O)cc1,-22.4% (inactive),
O=C(Nc1ccccc1C(=O)O)c1cccc(S(=O)(=O)Nc2ccc(Br)cc2)c1,,75.7 µM (active)
CCCCCN(C(=O)CCC(=O)OCC(=O)N1CCC(C)CC1)c1c(N)n(CCCC)c(=O)[nH]c1=O,-14.9% (inactive),
CCCc1nc2ccccc2c(=O)n1/N=C/c1ccc(O)c(O)c1,-29.9% (inactive),
Cc1[nH]n(-c2ccccc2)c(=O)c1C(c1ccc(C(=O)O)cc1)c1c(C)[nH]n(-c2ccccc2)c1=O,-10.8% (inactive),
O=C(O)CN1C(=O)/C(=C\c2cc(Br)ccc2OCc2ccccc2Cl)SC1=S,,33.8 µM (active)
O=C(c1ccc(-c2ccccc2Cl)o1)N1CCC1,-16.7% (inactive),
Cc1ccc2oc(=O)n(Cc3ccc(OC(C)C)cc3)c2c1,-16.3% (inactive),
Cc1nc(Nc2ccc(Br)cc2Br)c([N+](=O)[O-])c(=O)[nH]1,-11% (inactive),
CCN(CC)c1ccc(/C=C/C(=O)c2ccc(Br)cc2)cc1,286% (inactive),
COc1cc2nc(N3CCNCC3)nc(N)c2cc1OC,-14.1% (inactive),
COc1ccccc1NC(=O)CSc1nc2sc(C)c(C)c2c(=O)n1C,-13.3% (inactive),
O=C(O)c1ccccc1-c1ccccc1C(=O)Nc1ccc2c(c1)oc(=O)c1ccccc12,,75.7 µM (active)
CCN(CC)c1ccc(C=C2SC(=S)NC2=O)cc1,-18% (inactive),
O=C(c1ccccc1)c1cccc2ccccc12,-19.1% (inactive),
O=C(N/N=C/c1ccc(-c2ccc(Cl)c(C(=O)O)c2)o1)c1cc2c(ccc3ccccc32)o1,,12.6 µM (active)
Cc1ccc(-n2nnnc2SCC(=O)NCC2(N3CCOCC3)CCCCC2)cc1,-20.4% (inactive),
CCN(Cc1cc(=O)oc2cc(C)ccc12)c1ccccc1,-19.9% (inactive),
CC1=CC2=NC(=O)/C(=C/c3coc4ccccc4c3=O)C(=N)N2O1,2.02% (inactive),

SMILES,"activity, negative = inhibition",Potency
COc1ccc(CCNC(=O)CCCn2c(SCC(N)=O)nc3cc4c(cc3c2=O)OCO4)cc1OC,-30.8% (inactive),
CCc1nc2ccccc2c(C(=O)NCc2ccccc2)c1C,-17.6% (inactive),
O=C(Nc1ccccc1N1CCCCC1)C1=COCCO1,-12.2% (inactive),
C=C(C)Cn1c(C)cc(C)c(S(=O)(=O)c2ccc(C)cc2)c1=O,-11.7% (inactive),
Cn1c(=O)c2c(nc(NCCc3ccccc3)n2CC(=O)NCCc2ccccc2)n(C)c1=O,-21.1% (inactive),
O=C(CSc1n[nH]c(-c2ccccc2)n1)c1ccc(O)c(O)c1,,42.6 µM (active)
O=C(Cc1c(F)cccc1Cl)Nc1ccc(S(=O)(=O)Nc2nccs2)cc1,-28.5% (inactive),
CCN(c1ccccc1)S(=O)(=O)c1ccc(C(=O)Nc2ccncc2)cc1,-13.3% (inactive),
Cc1cc(N(C)C)c(C)cc1/C=C/c1ccnc2ccccc12,2.01% (inactive),
CCC(C)(C)C1CCc2c(sc(NC(=O)c3ccccc3C(=O)O)c2C#N)C1 (stereo not given),,75.7 µM (active)
COc1ccc(NS(=O)(=O)c2ccc(S(=O)(=O)N3CCCC3)cc2)cc1,-17.5% (inactive),
C[C@H]1CN([C@@H](C)CO)C(=O)CCCn2cc(nn2)CO[C@@H]1CN(C)S(=O)(=O)c1ccc(-n2cccn2)cc1,-19.3% (inactive),
CC(=O)/C(=N\Nc1ccccc1)Sc1cccc2cccnc12,5.06% (inactive),
CC(=O)c1ccc(N2CCN(C(=O)c3cc(-c4cccnc4)nc4ccc(Br)cc34)CC2)cc1,-24.7% (inactive),
COC(=O)NCc1c(C)nn(-c2ccccc2)c1-n1cccc1,-30.9% (inactive),
COc1cc(C(=O)c2ccccc2)c([N+](=O)[O-])cc1OC,-13.7% (inactive),
CN1CCN(C2=CC3=CC(=C(C#N)C#N)CCC3CC2)CC1 (stereo not given),379% (inactive),
CCCN1CC=C2C(C#N)=C(N)C(C#N)(C#N)C(c3cccc(OC)c3OC)C2C1 (stereo not given),-7.63% (inactive),
COc1ccc(S(=O)(=O)Nc2cccc(C)c2C)c2cccnc12,-20.7% (inactive),
N#C/C(=C(/O)C(Cl)(Cl)Cl)c1nc2ccccc2[nH]1,-20.9% (inactive),
